Screening data (PubChem BioAssay)
The list is not random: actives were taken first. Their share in the collection is about 1.6%.
PERK inh – blocks human PERK kinase. Q9NZJ5. CHO PERK-DD fusion, SEAP luminescence translation reporter. inhibition, % at 5.6 µM. 220,000 tested, 0.17% active;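 active means inhibition above the mean inhibition of all tested compounds plus 3 SD, set separately per screening campaign, cut at about 2.9% in these data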;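 further: PERK kinase domain activated by AP20187 dimerizer at 100 nM; 0% = DMSO with dimerizer and 100% = rapamycin at 8.4 µM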
NALP3 yeast inh – blocks the NALP3 inflammasome reconstituted in yeast. Yeast reconstituted NLRP3/ASC/caspase-1, beta-gal luminescence, 24 h. inhibition, % at 10 µM. 330,000 tested, 0.39% active;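 active means inhibition of 50% or more; inactive means inhibition below 50%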;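 further: plate controls were induced DMSO wells for no effect and uninduced yeast grown without galactose for full effect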
Rce1 inhib – inhibitors of yeast Ras-converting enzyme. calls only. 290,000 tested, 0.27% active. Q03530. yeast membranes, quenched prenylated peptide cleavage fluorescence. AID 2563;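 active means fall in fluorescence gain of 50% or more versus controls, with final raw signal at or below 3038400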;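 further: plate controls were neutral control wells for no effect and wells lacking membranes for full effect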
Target sequence (Q03530 whole entry, looked up): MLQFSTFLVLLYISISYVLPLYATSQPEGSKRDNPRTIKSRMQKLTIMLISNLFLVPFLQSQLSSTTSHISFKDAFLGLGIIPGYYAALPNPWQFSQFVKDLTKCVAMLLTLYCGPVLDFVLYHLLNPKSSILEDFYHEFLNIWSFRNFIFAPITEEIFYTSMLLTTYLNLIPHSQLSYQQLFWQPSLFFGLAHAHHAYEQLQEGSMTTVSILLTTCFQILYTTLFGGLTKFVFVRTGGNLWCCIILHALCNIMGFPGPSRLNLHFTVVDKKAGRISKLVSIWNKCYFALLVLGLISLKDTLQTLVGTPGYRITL
CR mimetic SO – caloric restriction mimetics inhibiting age-related superoxide in yeast; superoxide response (% of plate mean), % at 10 µM; AID 2690; S. cerevisiae aged cells, superoxide DHE fluorescence; active compounds read low; 330,000 tested, 0.18% active;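 active means superoxide response under a set limit, about three screen SD below normal, cut at about 65% in these data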;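 further: yeast aged for seven days with compound at 30 °C before DHE staining; 100% = average MFI of all compound-treated wells on the plate with controls excluded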
NALP1 yeast inh – inhibitors of NALP1 inflammasome in yeast; inhibition, % at 10 µM; S. cerevisiae NALP1/ASC/caspase-1 growth, X-gal OD620, 72 h; AID 2071; 280,000 tested, 0.61% active; in the data active means inhibition mostly above about 24%, no sharp cut-off; inactive means mostly below about 32%
V-ATPase pH – yeast V-ATPase proton transport regulation by pHLuorin; response, % at 10 µM; S. cerevisiae, pHLuorin cytosolic pH fluorescence; 350,000 tested, 0.37% active; in the data active means response mostly above about 7.3%, no sharp cut-off; inactive means mostly below about 5.4%; further: actives read high
An asterisk follows results filed as active; i = inactive; / = no result shown; + = active, no number.

SMILES	PERK inh	NALP3 yeast inh	Rce1 inhib	CR mimetic SO	NALP1 yeast inh	V-ATPase pH
CN(C)CCCNc1cc(-c2ccccc2)nc2cc(-c3cccc(F)c3)nn12	/	39.0	i	76.8	25.8*	-4.3
Cc1ccc(-c2cc(C(=O)N/N=C/c3ccoc3)c3ccccc3n2)cc1	/	13.0	i	97.2	8.5	2.6
COC(=O)c1ccc(CSC2=NC[C@@H]3[C@@H]4C(=O)N(Cc5ccccc5)C(=O)[C@@H]4[C@](C)(C(=O)OC)N23)cc1	/	/	/	89.8	/	2.2
Cc1cc2ncn(S(=O)(=O)N3CCOCC3)c2cc1C	-1.0	22.7	i	97.8	24.1	-1.9
CCCN1C(=O)c2ccc(C(=O)NCc3ccco3)cc2C1=O	0.1	2.6	i	97.9	10.4	1.6
CCCCNc1nc(CC)c2c(c1C#N)CCCC2	0.4	-3.1	i	93.9	40.9*	2.4
CCOc1ccc(N2CC(C(=O)Nc3cccc(S(=O)(=O)N4CCOCC4)c3)CC2=O)cc1 (stereo unspecified)	/	/	/	/	/	-2.0
Cc1cc(Cl)ccc1NC(=S)N1CCN(C(=O)C2CCCO2)CC1 (stereo unspecified)	0.6	4.0	i	75.4	10.5	-2.2
O=C(NC(Sc1ccc(Cl)cc1)C(=O)O)c1ccccc1 (stereo unspecified)	/	/	/	/	/	-0.6
C=CCSC(=S)NC1CCS(=O)(=O)C1 (stereo unspecified)	1.7	24.7	i	110.6	82.5*	2.3
CC1CCN(C(=O)COC(=O)c2ccc(Br)o2)CC1	0.4	25.3	i	90.0	33.8*	2.0
Cc1cccc(Nc2ccccc2C(=O)OCC(=O)N(C)C2CCS(=O)(=O)C2)c1C (stereo unspecified)	1.1	0.3	+	87.2	-1.3	-1.7
COc1ccc(Nc2sc(C(=O)c3ccc(Cl)cc3)c(N)c2C(=O)Nc2ccccc2OC)cc1	-0.3	24.3	i	100.2	-10.3	2.8
CC(NC(=O)CCC1COc2ccccc2O1)c1ccccc1 (stereo unspecified)	-0.5	19.8	i	94.7	42.3*	-0.7
COc1ccc(C(=O)CC(Nc2ccc([N+](=O)[O-])cc2)c2ccc(OC)cc2)cc1 (stereo unspecified)	-0.8	18.3	i	93.3	26.6	-5.0
CCN1CCN(C(=O)c2ccc(C)c(S(=O)(=O)Nc3cccc(C)c3)c2)CC1	/	-4.3	i	97.2	19.8	-0.3
CCN(CC)c1ccc(N=Cc2ccc([N+](=O)[O-])o2)cc1	-0.2	21.6	i	91.9	76.2*	5.5
O=C(Nc1ccc(S(=O)(=O)Nc2ccccc2)cc1)C1COc2ccccc2O1 (stereo unspecified)	-0.2	5.7	+	90.0	-6.5	-0.1
O=C(O)Cn1ccnc1	2.9*	2.9	/	96.6	-2.9	-0.4
Cc1ccc(OCc2nc(-c3ccccn3)no2)c(Br)c1	0.0	42.0	i	91.4	13.8	0.9
c1ccc(-n2cc(CNCCc3cscn3)c(-c3ccc4c(c3)OCO4)n2)cc1	-0.3	19.3	i	95.0	31.5*	2.2
Cc1ccc(S(=O)(=O)N2CCN(CC(=O)N/N=C/c3ccccc3OCC(=O)O)CC2)cc1	-0.6	-6.9	i	103.6	/	/
O=c1[nH][nH]c(-c2ccccc2O)c1C(C[N+](=O)[O-])c1cccc(Cl)c1 (stereo unspecified)	0.3	21.6	i	97.2	100.9*	-2.2
O=S(=O)(CC(CN1CCOCC1)N1CCOCC1)c1ccccc1 (stereo unspecified)	-0.6	1.9	+	119.8	1.2	4.3
CCn1c(COc2cccc(C)c2)nnc1SCC(=O)NC1CCCC1	/	16.3	+	94.5	-7.6	-3.5
SMILES	PERK inh	NALP3 yeast inh	Rce1 inhib	CR mimetic SO	NALP1 yeast inh	V-ATPase pH
O=C(NCc1nnc(SCC(=O)N2CCOCC2)o1)c1ccccc1	/	/	/	/	/	-3.2
CCCc1ccc(C(=O)NNC(=O)c2ccc(Cl)cc2)cc1	0.4	18.3	i	101.5	2.3	3.4
COc1ccc(N=Cc2ccc[nH]2)cc1	0.4	6.8	i	86.3	36.0*	7.5
CCn1c(SCC(=O)N2CCCC(C)C2)nnc1-c1ccc(S(=O)(=O)N2CCN(C)CC2)cc1 (stereo unspecified)	-1.4	-13.5	i	110.8	35.2*	-0.7
CCOC(=O)c1c(N)nn(C(=O)C(C)C)c1-c1ccccc1	-0.1	1.7	i	102.2	37.5*	-2.8
O=C1OCCN1C(=O)[C@H]1[C@H](c2ccc(F)cc2)C(c2ccc(F)cc2)=NN1c1ccc(Br)cc1	-0.3	-3.7	+	45.0*	20.6	3.7
Cc1cc(OCC(=O)N2CCC(C(=O)O)CC2)c2c(C)cc(=O)oc2c1	/	11.9	+	131.1	6.5	-2.5
CCOC(=O)c1cc2sc(C)cc2n1CC(=O)N1CCOCC1	0.1	17.3	i	96.6	36.4*	1.2
CC(C)NC(=O)N(C)C[C@H]1OCc2cnnn2CCCC(=O)N([C@H](C)CO)C[C@H]1C	/	/	/	/	/	-0.3
CCOC(=O)Nc1ccc2nc(-c3cscn3)[nH]c2c1	/	/	/	/	/	-0.6
Clc1cccc(OCCN2CCN(CCOc3cccc(Cl)c3)CC2)c1	-1.2	40.1	i	82.8	64.3*	1.8
COc1ccc(C(=O)SC2=NCCS2)cc1OC	0.5	-13.9	i	101.3	15.2	-1.6
Cc1cc(C)cc(Nc2nc(-c3ccc(S(=O)(=O)N4CCCC4)cc3)cs2)c1	0.0	-10.7	+	90.1	-21.7	-3.1
CNC(=O)C[C@H]1C(=O)N(c2ccc(Br)cc2)C[C@@H]1C	/	/	/	/	/	0.0
O=C(C1CCCO1)N1CCN(C(=S)Nc2ccc(Cl)cc2Cl)CC1 (stereo unspecified)	0.8	7.2	i	105.7	23.5	16.6*
COc1ccc(NCc2ccc([N+](=O)[O-])s2)cc1	1.2	15.7	i	88.0	62.5*	-1.5
COc1ccc(NC(=O)NNC(=O)COc2ccc3ccccc3c2)cc1OC	/	3.5	i	106.7	2.7	-8.0
CCN(CC)C(=O)C1CCN(S(=O)(=O)c2cccc3nonc23)CC1	-0.6	-9.1	i	100.5	43.1*	-0.3
Cc1cccc(NS(=O)(=O)c2ccc(NC(=O)N3CCCCC3)cc2)c1	/	6.9	i	104.8	2.1	-0.6
C=CCN=C(NC#N)SC	0.2	14.7	i	42.7*	18.9	-5.5
O=C(COc1ncnc2cc([N+](=O)[O-])ccc12)NC(=O)NC1CCCCC1	-0.2	3.4	+	121.9	3.8	-0.5
O=C(Nc1ccc(Br)c(Cl)c1)C1CC1	1.4	21.4	i	70.1	45.0*	-1.1
Cc1cccnc1NC(=O)Nc1ccc(F)cc1	0.9	27.0	i	99.5	27.8*	-1.9
C=CCNC(=O)c1cc2c(=O)n3cc(C)ccc3nc2nc1NCC1CCCO1 (stereo unspecified)	-0.1	7.4	+	101.7	-4.2	/
COCCOC(=O)c1c(NC(=O)CNc2ccc(C)c(F)c2)sc(C(N)=O)c1C	0.2	0.8	i	104.8	-0.5	-4.7
Cn1c(=O)cc(-c2ccccc2)c2ccccc21	0.8	-37.4	i	109.6	17.5	13.1*
Cc1ccc(S(=O)(=O)N(C)C[C@@H]2OCc3cnnn3CCCC(=O)N([C@@H](C)CO)C[C@@H]2C)cc1	/	/	/	/	/	2.2
